# Sampled rows, rich in hits. Any-hit rate of the full collection: about 2.4%.
# WRN helicase inh: inhibitors of human WRN helicase; AID 651768; hit rate 0.46% among 360,000; Potency, µM (highest dose often 114 µM), without a hit: at the top dose activity change, negative = inhibition, most hits filed as inhibitors; WRN helicase unwinding, fluorescent forked duplex, kinetic; Q14191; note: % is set by controls: 0 for no effect and ±100 for the full control effect; nearly all actives have a fitted effect of over 55% in size
#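 WRN at 20 nM final preincubated with compound 15 min at room temperature; reaction started with 100 nM fluorophore/quencher forked duplex oligonucleotide and 2 mM ATP final. Unwinding followed kinetically by red fluorescence (ex 525, em 598 nm).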
# POLK inh: blocks human DNA polymerase kappa activity. Q9UBT6. purified Pol kappa, fluorescent DNA synthesis assay, 10 min. Potency, µM (doses to about 107 µM), for inactives: top-dose activity, negative = inhibition, most hits filed as inhibitors. hit rate 0.53% among 400,000; note: % is set by controls: 0 for no effect and ±100 for the full control effect
#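 Pol kappa 10 nM + cpd, 15 min RT; start w/ substrate 50 nM final; fluorescence kinetic read, 0 and 10 min. Neg ctrl: buffer, no enzyme.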
# Pol iota inh: blocks human DNA polymerase iota activity; Pol iota fluorescent replication assay, 10 min; Q9UNA4; AID 588590; Potency, µM (top dose mostly 115 µM), without a hit: top-dose activity, negative = inhibition, most hits filed as inhibitors; hit rate 1% among 390,000
#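 Pol iota at 10 nM preincubated 15 min with compounds at room temperature; reaction started with fluorescent substrate, 50 nM final. Fluorescence read kinetically at 0 and 10 min; buffer-only wells as negative control.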
# Pol eta inh: DNA polymerase eta (human) inhibition | Q9Y253 | recombinant Pol eta, fluorescent DNA replication assay | Potency, µM (titrated, usually from 114 µM), for the others: at the top dose activity change, negative = inhibition, hits mostly inhibitors | hit rate 1.2% among 390,000 | AID 588591; note: % is set by controls: 0 for no effect and ±100 for the full control effect
#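 Pol eta at 10 nM preincubated with compounds 15 min at room temperature; reaction started with fluorescent substrate (50 nM final) and read kinetically at 0 and 10 min.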
# FEN1 inh-1: human FEN1 inhibition | AID 588795 | Recombinant FEN1 flap cleavage, fluorescence, 15 min | Potency, µM (highest dose often 114 µM), for inactives: at the top dose activity change, negative = inhibition, hits mostly inhibitors | P39748 | hit rate 0.35% among 390,000; note: % is set by controls: 0 for no effect and ±100 for the full control effect; nearly all actives have a fitted effect of over 65% in size
# Target sequence (P39748 whole entry, looked up): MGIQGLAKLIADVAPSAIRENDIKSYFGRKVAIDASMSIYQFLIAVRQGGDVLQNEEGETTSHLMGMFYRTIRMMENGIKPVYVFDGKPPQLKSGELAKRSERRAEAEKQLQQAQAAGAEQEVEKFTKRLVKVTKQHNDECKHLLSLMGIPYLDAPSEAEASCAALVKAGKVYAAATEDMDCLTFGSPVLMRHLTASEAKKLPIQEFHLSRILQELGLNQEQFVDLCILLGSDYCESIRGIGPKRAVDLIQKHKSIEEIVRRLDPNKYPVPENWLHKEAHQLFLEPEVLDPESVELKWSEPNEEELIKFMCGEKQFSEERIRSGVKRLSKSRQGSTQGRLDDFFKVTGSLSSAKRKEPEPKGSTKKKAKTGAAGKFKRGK
#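 In this screen, 50 nM flap DNA substrate was added to 10 nM FEN1 pretreated with compound for 15 min at room temperature; cleavage was followed with reads at 0 and 15 min, and Hill fitting gave concentration–response parameters.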
# Pol beta inh: inhibitors of human DNA polymerase beta | P06746 | Pol beta primer extension/strand displacement, fluorescence kinetic | Potency, µM (highest dose often 114 µM), without a hit: at the highest dose activity change, negative = inhibition, actives largely listed as inhibitors | hit rate 1.3% among 340,000; note: % is set by controls: 0 for no effect and ±100 for the full control effect
#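 Kinetic readout of DNA synthesis with strand displacement by Pol beta. Compound and 10 nM enzyme sit 15 min at room temperature; 50 nM substrate starts the reaction, read immediately and at 10 min.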
# FEN1 inh-2: FEN1 inhibition, cherry-pick retest; shares compounds with FEN1 inh-1; FEN1 flap cleavage, TAMRA/BHQ2 fluorogenic DNA substrate; Potency, µM, actives largely listed as inhibitors; hit rate 79% among 880; AID 720498; note: nearly all actives have a fitted effect of over 60% in size
# * marks the source's active call; other numbers are inactive results; ? = inconclusive; · = no result given; [ ] = dose if it differs, or a comment. Calls come from the whole dose curve; as a rule, active = well fitted curve in the direction sought with a large enough effect; inconclusive = small, poorly fitted or top-dose-only effect, or another doubt; inactive = no such curve, though single readings can be large; an effect the other way counts as inactive or inconclusive. Potency is the fitted concentration of half-maximal effect.
SMILES,WRN helicase inh,POLK inh,Pol iota inh,Pol eta inh,FEN1 inh-1,Pol beta inh,FEN1 inh-2
COc1ccc(N2CCN(C(c3ccccc3)c3nnnn3C(C)C)CC2)cc1 (stereo not drawn),·,-2%,29%,·,3%,·,·
Cn1c(=O)c(C(=O)Nc2ncccc2O)c(O)c2ccccc21,-7%[57.1 µM],-21%,-2%,-2%,50µM*,31%,60*
Cc1cc(C)nc(NC(=S)NC(=O)c2ccccc2F)n1,2%,-15%,70%,-12%,3%,·,·
O=C(O)c1ccccc1-c1ccccc1C(=O)Nc1ccc2oc(=O)c3ccccc3c2c1,-7%,·,·,-9%,·,·,·
CCCCC#Cc1nc(NC)c2ncn([C@@H]3O[C@H](CO)[C@@H](O)[C@H]3O)c2n1,·,-2%[60.1 µM],·,·,·,·,·
CC[C@H](C)[C@H](NC(=O)[C@H](Cc1ccc(O)cc1)NC(=O)[C@H](CCCNC(=N)N)NC(=O)[C@H](CCCNC(=N)N)NC(=O)[C@H](CC(C)C)NC(=O)[C@H](CCC(N)=O)NC(=O)[C@@H](NC(=O)[C@H](CCC(=O)O)NC(=O)[C@H](Cc1ccc(O)cc1)NC(=O)[C@H](CCC(N)=O)NC(=O)[C@H](C)NC(=O)[C@H](CCCNC(=N)N)NC(=O)[C@H](CCC(N)=O)NC(=O)[C@H](CCC(=O)O)NC(=O)[C@H](Cc1cnc[nH]1)NC(=O)[C@@H](NC(=O)[C@H](C)NC(=O)[C@H](Cc1ccc(O)cc1)NC(=O)[C@H](CC(=O)O)NC(=O)CNC(=O)[C@@H]1CCCN1C(=O)[C@H](Cc1ccc(O)cc1)NC(=O)[C@H](CCSC)NC(=O)[C@@H]1CCCN1C(=O)[C@H](CCC(=O)O)NC(=O)[C@H](CC(C)C)NC(=O)[C@@H]1CCCN1C(=O)[C@H](C)N)[C@@H](C)O)[C@@H](C)O)C(=O)N[C@@H](CC(N)=O)C(=O)N[C@H](C(=O)N[C@@H](CC(C)C)C(=O)N[C@H](C(=O)N[C@@H](CCCNC(=N)N)C(=O)N1CCC[C@H]1C(=O)N[C@@H](CCCNC(=N)N)C(=O)N[C@@H](Cc1ccc(O)cc1)C(N)=O)[C@@H](C)O)[C@@H](C)O,·,19%[60.1 µM],·,·,·,·,·
O=C(O)c1c(-c2ccccc2)oc2ccc(O)cc12,2%,1%,4%,?,17%,0%,·
Cc1ccc(-c2nc(C(=O)NCCCN(C)C)cc3c2[nH]c2ccccc23)cc1,71%,-9%,?,-3%,?,?,38*
CCOC(=O)c1nn(-c2ccccc2)c(=O)c2c(NC(C)=O)scc12,-8%,0%,36%,-7%,5%,-24%,·
O=C1C[C@H]2C=CCc3cccc(c32)CN1Cc1ccc(Br)cc1,·,-10%,?,·,-18%,·,·
COc1ccc(NC(=O)COC(=O)c2ccc([N+](=O)[O-])o2)cc1Cl,-2%[57.1 µM],-12%,-2%,-4%,?,5%,21*
O=[N+]([O-])c1ccc(/C=N/Nc2nc(N3CCCCCC3)nc(N3CCCCCC3)n2)o1,-15%,-10%,-10%,-18%,35µM*,?,38*
Oc1cc(Nc2ccccc2)cc2cccnc12,·,-28%,21%,-4%,0%,·,·
COc1ccc(C(C[N+](=O)[O-])c2c(C)cc3ccccn23)cc1 (stereo not drawn),-32%,-2%,51%,7%,-14%,19%,·
COc1cccc(CNc2nc(Cl)nc3nc[nH]c23)c1,·,-12%,-13%,·,2%,·,·
COc1ccc(-c2nc3oc4cc(OC)ccc4c(=O)c3c(=O)n2Cc2ccco2)cc1,-4%,1%,0%,?,?,-16%,·
CCn1c(C)cc(/C=C2\NC(=O)N(CC(=O)Nc3cccc(C)c3)C2=O)c1C,-5%,-2%,9%,4%,-8%,-12%,·
Nc1nc(SCC(=O)Nc2cc(Cl)c(Cl)cc2Cl)n[nH]1,9%,-7%,71%,-6%,0%,·,·
COc1cccc(S(=O)(=O)N2CCN(c3nc(-c4cccs4)nc4ccccc34)CC2)c1,·,-2%,6%,·,-7%,·,·
COc1ccc(-c2cn3c(n2)sc2cc(C(=O)NCCCN4CCCCC4)ccc23)cc1,·,-23%,7%,?,-19%,-7%,67*
CCC(=O)N1CCCc2cc(S(=O)(=O)N3CCC(C(=O)Nc4ccccc4CC)CC3)ccc21,·,-6%[60.1 µM],-13%,-7%,2%,4%,·
O=C(CCCl)Nc1cccc2cccnc12,·,-1%,?,·,22%,·,·
CC(=O)Nc1ccc(/C(C)=N/NC(=O)c2ccc(F)cc2)cc1,-2%,-13%,142%,-12%,-7%,31%,·
CN(C)c1ccc(C=c2c3ccccc3n3c2c2c([n+]3C)CCCC2)cc1,22µM*,-28%,-27%,?,22µM*,·,30*
COc1cc(NS(=O)(=O)c2ccc(NC(=S)NC(=O)c3ccco3)cc2)ncn1,-3%,-8%,36%,-7%,-1%,-12%,·
SMILES,WRN helicase inh,POLK inh,Pol iota inh,Pol eta inh,FEN1 inh-1,Pol beta inh,FEN1 inh-2
CS(=O)(=O)c1cccc(C(=O)Nc2ccc(-c3nc4ccccc4[nH]3)cc2)c1,-3%,-12%,?,-11%,8%,9%,·
Cc1ccc(NC(=O)CN2C(=O)N/C(=C/c3ccc(C)o3)C2=O)cc1,-13%,-5%,-11%,-2%,0%,0%,·
COc1ccccc1NC(=O)C(=O)N/N=C/c1cccs1,-17%,-25%,-40%,?,32µM*,?,30*
CCOc1ccc2c(C)nc(NC3=NC(C)(C)C=C(C)N3)nc2c1,95%,7%,4%,5%,45µM*,-1%,27*
COc1ccc(OC)c(C(=O)COC(=O)CNC(=O)C2CCCCC2)c1,8%,-9%,6%,2%,-2%,6%,·
COc1cc(/C=C2\SC(=S)N(NC(=O)c3ccccc3OC)C2=O)ccc1O,16µM*,-20%,50µM*,?,?,18µM*,?
CCOC(=O)c1ccc(-c2ccc(/C=N/NC(=O)Cc3nnc(N)s3)o2)cc1,-9%,-1%,142%,0%,5%,-18%,·
CCCCN(CC)C(=O)Cc1c(C(=O)O)[nH]c2ccc(Cl)cc12,-3%,-14%,0%,-11%,-4%,3%,·
Cc1cc2nc(N=C(N)N)nc(C)c2cc1C,77%,5%,-25%,-1%,18µM*,-2%,67*
COc1ccccc1N1CCN(C(=O)C(CCSC)NS(=O)(=O)c2ccc3c(c2)oc(=O)n3C)CC1 (stereo not drawn),·,-10%[60.1 µM],5%,-12%,11%,10%,·
CCC(Sc1nc(-c2ccccc2)c(C#N)c(=O)[nH]1)C(=O)Nc1nnc(C)s1 (stereo not drawn),-18%,-21%,?,6%,?,1%,48*
O=C(CN1C(=O)S/C(=C\c2cc(Cl)c(O)c(Cl)c2)C1=O)Nc1ccccc1,-3%[11.6 µM],-18%,?,?,-14%,13%,·
Nc1ccccc1C(=O)NCc1ccco1,8%,-9%,56%,-8%,1%,0%,·
COc1ccc(OC)c(CCNC(=O)CCCn2c(=O)c3cccn3c3ccccc32)c1,·,9%,16%,-2%,23%,0%,·
CCOc1ccc(CNC(=O)C2CCN(c3nnc(C)c4c(C)n(-c5ccc(C)cc5)nc34)CC2)cc1,-32%[11.6 µM],-37%,?,?,?,7.9µM*,?
Cn1c(N)c(C(=O)COC(=O)c2ccc([N+](=O)[O-])o2)c(=O)n(C)c1=O,-2%,-26%,50µM*,89µM*,?,-3%,8.5*
Cc1ccc(CNC(=O)CN(c2cc(C)cc(C)c2)S(=O)(=O)c2c(C)noc2C)cc1,·,3%,-30%,-14%,12%,33%,·
Cc1ccc(-c2cc(C(=O)Nc3ccc(S(=O)(=O)Nc4ncccn4)cc3)[nH]n2)c(O)c1C,?,-31%,?,45µM*,?,?,?
Cc1nc(N=C(N)N)nc2ccccc12,45%,11%,-10%,10%,?,-29%,48*
Cc1cnc(/C=C/c2ccc(N(C)C)cc2)cn1,·,0%,2%,·,?,·,·
NC(=O)NC(=O)COC(=O)c1ccc(OC(F)(F)F)cc1,-3%,-6%,3%,0%,21%,31%,·

# Source: PubChem BioAssay (National Center for Advancing Translational Sciences (NCATS))
